According to PubChem BioAssay (Tox21):
Several values for one entry are separate records, joined by “and”; a condition that tells them apart may be missing. Identical values can stand only once. Records with an inconclusive call do not appear. Unmarked numbers belong to inactive results. Activity calls are given as the source filed them. Calls come from the whole dose curve; as a rule, active = well fitted cell-killing curve with a large enough effect in the repeat runs; inconclusive = weak or mixed curves, or effect the other way; inactive = no such curve, though single readings can be large or run the other way.

assay: qHTS assay for identifying genotoxic compounds that show differential cytotoxicity against isogenic chicken DT40 cell lines with known DNA damage response pathways - wild type cell line (AID 743012); conditions: DT40 wild type chicken cells viability, CellTiter-Glo, 40 h; series mostly up to 68.4 µM; activity change, negative = cytotoxicity: at the top concentration; note: nearly all actives have a fitted effect of over 60% in size
Description: U.S. Tox21 Program National Center for Advancing Translational Sciences [NCATS] NIH Chemical Genomics Center [NCGC] U.S. Environmental Protection Agency [EPA] National Institutes of Environmental Health Sciences [NIEHS] National Toxicology Program [NTP] U.S. Food and Drug Administration [FDA] Tox21 Assay Overview: DNA repair pathways play a critical role in cellular homeostasis by repairing DNA damage induced by endogenous processes and xenobiotics. Isogenic chicken DT40 cell lines deficient in different DNA repair pathways can be used to identify genotoxic compounds and aid in characterizing the nature of the DNA damage induced. Two DNA repair-deficient cell lines with disrupted genes, Rad54/Ku70 or Rev3, were used to screen the Tox21 10K compound library. Possible genotoxicity was based on the presence of a significant increase in cytotoxicity in one or more of the DNA repair-deficient cell lines compared to that observed in the parental DNA repair-proficient cell line. CellTiter Glo viability assay (Promega, Madison, WI) was used to measure cell viability in these cells after compound treatment. This assay includes the data from the wild type cell line.
Tox21 Assay Protocol Summary: 300 DT40 wild type cells in 5 uL/well were dispensed into white, solid-bottom 1536-well plates using a Multidrop Combi (ThermoFisher Scientific, Waltham, MA) dispenser. After the assay plates were incubated at 37 C/5% CO2 for approximately 0.5 hour, 23 nL of compounds dissolved in DMSO, positive controls or DMSO only was transferred into the assay plate by a pintool work station (Kalypsys, San Diego, CA). The assay plates were incubated at 37 C/5% CO2 for 40 hours. After 5 uL per well of CellTiter-Glo reagent was added into each well of the assay plates, the plates were incubated for 30 min at room temperature and the luminescence intensity of the plates was measured using a ViewLux (PerkinElmer, Shelton, CT) plate reader.
% is set by controls: 0 for no effect and ±100 for the full control effect; potency is the fitted concentration of half-maximal effect.

| SMILES | activity change, negative = cytotoxicity | Potency |
| --- | --- | --- |
| O=S(=O)(O)F | -0.906% [at 95 µM] | – |
| CO/N=C(\C(=O)OC)c1ccccc1CO/N=C(\C)c1cccc(C(F)(F)F)c1 | – | 0.344 µM (active) |
| CN(C)C(=S)SSC(=S)N(C)C | – | 47.3 nM (active) and 240 nM (active) and 24.3 nM (active) |
| C=CC(=C)C | – | 27.3 µM (active) |
| C#CCO | -1.87% | – |
| CC1=C2C[C@H]3[C@@H](CC=C4C[C@@H](O)CC[C@@]43C)[C@@H]2CC[C@]12O[C@@H]1C[C@H](C)CN[C@H]1[C@H]2C | – | 29.8 µM (active) |
| O=[N+]([O-])c1cc(C(F)(F)F)c(Cl)c([N+](=O)[O-])c1Nc1ncc(C(F)(F)F)cc1Cl | – | 0.0969 µM (active) |
| CCC1COC(Cn2cncn2)(c2ccc(Cl)cc2Cl)O1 (stereo not given) | – | 15.4 µM (active) |
| CC(=O)[O][Sn]([c]1ccccc1)([c]1ccccc1)[c]1ccccc1 | – | 0.122 µM (active) |
| CN1CCc2cc3c(cc2C1O)OCO3 (stereo not given) | -2.36% [at 95 µM] | – |
| CC(=O)[O][Pb]([c]1ccccc1)([c]1ccccc1)[c]1ccccc1 | – | 0.154 µM (active) |
| C=CCOC(=O)c1ccccc1N | 1.2% [at 95 µM] | – |
| Cc1cc(C2CC2)nc(Nc2ccccc2)n1 | – | 24.3 µM (active) |
| CNC(=O)/C=C(\C)OP(=O)(OC)OC | 7.48% | – |
| CC(Cc1ccc(OCC(=O)O)cc1)NCC(O)c1csc(C(F)(F)F)n1 (stereo not given) | -13.1% | – |
| O=C(Nc1ccc(F)cc1F)c1cccnc1Oc1cccc(C(F)(F)F)c1 | 1.19% [at 95 µM] | – |
| CC(C)C(Nc1ccc(C(F)(F)F)cc1Cl)C(=O)OC(C#N)c1cccc(Oc2ccccc2)c1 (stereo not given) | -0.664% [at 95 µM] | – |
| CC(C)=CCN1CC[C@@]2(C)c3cc(O)ccc3C[C@@H]1[C@@H]2C | – | 19 µM (active) |
| Cc1c([N+](=O)[O-])c(C)c([N+](=O)[O-])c(C(C)(C)C)c1[N+](=O)[O-] | – | 68.6 µM (active) |
| O=C1C[C@@H]2OCC=C3CN4CC[C@]56c7ccccc7N1[C@H]5[C@H]2[C@H]3C[C@H]46 | – | 26.6 µM (active) |

| SMILES | activity change, negative = cytotoxicity | Potency |
| --- | --- | --- |
| C=CC(=O)[O][Sn]([CH2]CCC)([CH2]CCC)[CH2]CCC | – | 0.864 µM (active) |
| CC(C)N(C(=O)SC/C(Cl)=C/Cl)C(C)C | 3.51% [at 95 µM] | – |
| O=C(O)[C@H](O)[C@@H](O)C(=O)O | -3.46% | – |
| CCN1CCC2(CC1)COc1cc3c(cc12)N(C(=O)c1ccc(-c2ccc(-c4nnc(C)o4)cc2C)cc1)CC3 | – | 1.26 µM (active) |
| CCN(CC)Cc1nccn1-c1ccc([N+](=O)[O-])cc1C(=O)c1ccccc1Cl | – | 29.8 µM (active) |
| O=C(Cl)c1ccccc1F | 2.16% | – |
| CCCCC/C=C\C/C=C\C/C=C\C/C=C\CCCC(=O)NCC(=O)O | 16.5% [at 8.52 µM] | – |
| O=NN(CCO)CCO | 7.63% | – |
| COCCC#N | -0.791% | – |
| CCCN | -0.299% [at 95 µM] | – |
| CN=C=O | 8.14% [at 95 µM] | – |
| CNC(C)(C)Cc1ccccc1 | 0.315% [at 31.4 µM] | – |
| Cc1nn(-c2cc(NS(C)(=O)=O)c(Cl)cc2Cl)c(=O)n1C(F)F | 12.8% | – |
| COc1ccc2c(c1OC)C(=O)O[C@@H]2[C@H]1c2cc3c(cc2CCN1C)OCO3 | -17.7% | – |
| [C-]1=CC=CC1.[Cl][Zr+2][Cl].c1cc[cH-]c1 | 5.63% [at 95 µM] | – |
| CCN(CC)CCN1C(=O)CN=C(c2ccccc2F)c2cc(Cl)ccc21 | – | 6.68 µM (active) |
| COc1nc(C)nc(NC(=O)NS(=O)(=O)c2ccccc2Cl)n1 | 0.377% | – |
| CC1(C)C(C=C(Cl)Cl)C1C(=O)OC(C#N)c1ccc(F)c(Oc2ccccc2)c1 (stereo not given) | -21.6% | – |
| CCOC(=O)CCN(SN(C)C(=O)Oc1cccc2c1OC(C)(C)C2)C(C)C | – | 17.2 µM (active) |
| CN1C(=O)[C@@H](NC(=O)c2cc3ccccc3[nH]2)N=C(c2ccccc2)c2ccccc21 | – | 10.6 µM (active) |
